# Calls of active or inactive are those of the source. No rule for the calls is given here.
# Assays:
# [1] = Coupled enzyme confirmation of inhibitors against recombinant Mtb PanC (AID 375); settings: coupled enzyme assay; measured here: coupling enzymes IC50 repeat trials unless noted;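 as to inhibition: 0% = full reaction with vehicle and 100% = no enzyme background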
# [2] = biological target: Pantothenate synthetase (Mycobacterium tuberculosis (strain ATCC 25618 / H37Rv)) (UniProt P9WIL5); test: as above; settings: coupled enzyme assay; at 10 µM, stronger effect = higher value
# Pantothenate synthetase (Mycobacterium tuberculosis (strain ATCC 25618 / H37Rv)), sequence (P9WIL5 whole entry, looked up): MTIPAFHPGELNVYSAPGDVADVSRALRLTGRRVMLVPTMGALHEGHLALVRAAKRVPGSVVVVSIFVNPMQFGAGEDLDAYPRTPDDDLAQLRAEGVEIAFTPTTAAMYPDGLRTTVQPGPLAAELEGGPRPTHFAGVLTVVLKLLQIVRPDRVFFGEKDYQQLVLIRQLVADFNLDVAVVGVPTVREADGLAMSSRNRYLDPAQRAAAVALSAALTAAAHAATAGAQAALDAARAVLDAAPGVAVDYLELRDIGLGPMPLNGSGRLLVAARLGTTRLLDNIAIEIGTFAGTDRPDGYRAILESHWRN
structure (smiles),measurement,setting,value
Cc1cc(NC(=O)c2noc3c2CCCCC3)nn1Cc1ccc(Cl)cc1,IC50,[1],> 100 µM
same,outcome,[2],inactive
Cc1cccc2sc(NC(=O)Cn3cccc3)nc12,inhibition,[2],0% (inactive)
Cc1ccc(Cn2ccc(NC(=O)c3cc(-c4cccs4)on3)n2)cc1,IC50,[1],> 100 µM
same,inhibition,[2],3% (inactive)
Cc1ccccc1Cn1nc(C)c(NC(=O)c2noc3c2CC(C(C)(C)C)CC3)c1C (centres undefined),IC50,[1],> 100 µM
same,outcome,[2],inactive
COc1cc(OC)c(C2N(C)c3ccccc3N2C)cc1OC,inhibition,[2],0% (inactive)
Cc1cc2ncn(S(=O)(=O)c3ccc(S(=O)(=O)N4CCOCC4)cc3)c2cc1C,inhibition,[2],5% (inactive)
O=C1c2ccccc2C(Nc2ccc3c(c2)OCCO3)N1Cc1ccco1 (centres undefined),inhibition,[2],0% (inactive)
COc1ccc2c(c1)CCc1c(C(=O)Nc3ccn(Cc4ccc(C)cc4)n3)noc1-2,IC50,[1],> 100 µM
same,outcome,[2],inactive
O=C(NCCN1CCCCCC1)c1ccc(CS(=O)(=O)c2ccc(Br)cc2)o1,inhibition,[2],0% (inactive)
Cc1cc(C)n2c(SCCN3C(=O)c4ccccc4C3=O)nnc2n1,inhibition,[2],0% (inactive)
O=C(CCNC(=O)Cn1ccc2ccccc2c1=O)NCCN1CCN(c2ccccc2F)CC1,inhibition,[2],0% (inactive)
COc1cc(CC(=O)Oc2ccc3c(c2)OCO3)cc(OC)c1OC,inhibition,[2],0% (inactive)
Cc1nc2ccccc2c(=O)n1/N=C/c1ccncc1,inhibition,[2],3% (inactive)
CC(=O)c1coc2ccc(OCC(=O)O)cc12,inhibition,[2],0% (inactive)
CCOC(=O)n1c(SCC(=O)N(CC)CC)nc2ccccc21,inhibition,[2],0% (inactive)
O=C1CC(c2cccnc2)c2cc3c(cc2N1)OCO3 (centres undefined),inhibition,[2],0% (inactive)
CCOC(=O)CC(=O)CSc1nc(-c2cccnc2)ccc1C#N,inhibition,[2],0% (inactive)
COCCCNS(=O)(=O)c1ccc2c(c1)CCN2C(C)=O,inhibition,[2],0% (inactive)
Cc1ccc(-c2ccc(SCC(=O)Nc3nonc3C)nn2)cc1,inhibition,[2],3% (inactive)
O=C(N1CCOCC1)N1CCC(NC(=O)C23CC4CC(CC(C4)C2)C3)CC1,inhibition,[2],0% (inactive)
O=C(CCSc1ccccc1)Nc1ccc(S(=O)(=O)N2CCOCC2)cc1,inhibition,[2],7% (inactive)
CC(C(=O)N1CCOCC1)N1c2cccc3cccc(c23)S1(=O)=O (centres undefined),inhibition,[2],8% (inactive)
CN(C)S(=O)(=O)Nc1ccc(Br)cc1F,inhibition,[2],0% (inactive)
COc1ccc(N(CC(=O)N2CCN(Cc3ccc4c(c3)OCO4)CC2)S(C)(=O)=O)cc1OC,inhibition,[2],5% (inactive)
Cc1[nH]c2ccc(F)cc2c(=O)c1SC(F)(F)C(F)C(F)(F)F (centres undefined),inhibition,[2],1% (inactive)
O=C(OCC(=O)N1CCCC1)c1cncc(Br)c1,inhibition,[2],1% (inactive)
CCOC(=O)Cn1nnnc1C(C(C)C)N(Cc1cc2c(C)cc(C)cc2[nH]c1=O)C1CCCC1 (centres undefined),inhibition,[2],0% (inactive)
Fc1ccccc1-c1nc(NCCCN2CCOCC2)c2ccccc2n1,inhibition,[2],0% (inactive)
CC1=C(C(=O)N2CCOCC2)C(c2ccsc2)C2=C(CCCC2=O)N1 (centres undefined),inhibition,[2],0% (inactive)
NCc1cccc(-n2cccn2)c1,inhibition,[2],0% (inactive)
Cc1ccc2cc(C(c3nnnn3C3CCCC3)N3CCN(c4ccc(F)cc4)CC3)c(=O)[nH]c2c1 (centres undefined),inhibition,[2],6% (inactive)
COc1ccccc1CNC(=O)C1CCCN(S(=O)(=O)c2cccc3cccnc23)C1 (centres undefined),inhibition,[2],1% (inactive)
CN(C)c1ccc(NC(=O)c2cc3c(=O)n4ccccc4nc3n2C)cc1,inhibition,[2],7% (inactive)
O=C(COC(=O)CSc1nnc(-c2ccc(Cl)cc2)o1)NCc1ccc2c(c1)OCO2,inhibition,[2],12% (inactive)
O=C(Nc1cc(C(F)(F)F)ccc1Cl)c1cc(C2CC2)on1,inhibition,[2],2% (inactive)
CCOc1cccc(-c2nnc3n2N=C(c2cc(OC)ccc2OC)CS3)c1,inhibition,[2],8% (inactive)
COc1ccc(Nc2ncc3c(n2)CC(c2ccc(OC)cc2)CC3=O)cc1 (centres undefined),inhibition,[2],3% (inactive)
COc1ccc(OC)c(S(=O)(=O)N2CCC(C(=O)NCc3ccccc3OC)CC2)c1,inhibition,[2],0% (inactive)
NC(=O)C1(N2CCCCC2)CCN(C(=O)Nc2ccccc2C(F)(F)F)CC1,inhibition,[2],1% (inactive)
CCOC(=O)N1CCN(C(=O)c2ccc3c(SCC(=O)O)c4c(nc3c2)CCCC4)CC1,inhibition,[2],0% (inactive)
CC(=O)N1CCc2cc(Br)cc(S(=O)(=O)NCCCN3CCCC(C)C3)c21 (centres undefined),inhibition,[2],2% (inactive)
C=C(C)COc1ccc(-c2n[nH]c(C)c2-c2ccccc2)c(O)c1,inhibition,[2],0% (inactive)
O=S(=O)(c1ccc(OCC(O)CN2CCN(c3ccccc3)CC2)cc1)N1CCOCC1 (centres undefined),inhibition,[2],7% (inactive)
CN(C)C(=O)CSc1nnc([C@H](Cc2c[nH]c3ccccc23)NC(=O)OC(C)(C)C)o1,inhibition,[2],13% (inactive)
Cc1nnc(NC(=O)Nc2cccc(Cl)c2)s1,inhibition,[2],0% (inactive)
CC1(C)Cc2c(C#N)c(SCCC#N)nc(N3CCOCC3)c2CS1,inhibition,[2],0% (inactive)
O=C(Nc1ccccc1)N(O)c1ccc(Cl)cc1,inhibition,[2],4% (inactive)
O=C(O)c1[nH]c2ccc(Cl)cc2c1CC(=O)N1CCN(C(=O)c2ccco2)CC1,inhibition,[2],2% (inactive)
Cc1ccnc(NC(=O)CCC(=O)N(CC(=O)NC2CCCCC2)c2cccc(C)c2C)c1,inhibition,[2],0% (inactive)
CCCCC(=O)NCCc1cc2ccc(OC)cc2[nH]c1=O,inhibition,[2],0% (inactive)
